system: HEK293 WT BDD-FVIII-Gluc; assay: secreted FVIII-Gluc luciferase Z-score vs DMSO control; higher = more FVIII-Gluc secretion; settings: 5 µM
Description: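 Natural plant-compound library (480 compounds, ST catalogue IDs) screened on HEK293 cells stably expressing WT BDD-FVIII-Gaussia luciferase fusion at 5 µM. Secreted Gluc activity in the medium is given as a Z-score relative to DMSO controls.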

Point of comparison: `O=c1cc(-c2ccccc2)oc2c1ccc1ccccc12`, “secreted FVIII-Gluc luciferase Z-score” value 0.373. Against it:
- CC1=CC(=O)CC(C)(C)C1(O)/C=C/C(C)=C\C(=O)O (stereo not given) — higher, 0.388
- N[C@H](Cc1c[nH]c2ccccc12)C(=O)O — lower, 0.298
- C[C@H](C(=O)O)c1cccc(C(=O)c2ccccc2)c1 — lower, 0.342
- Nc1nc2c(ncn2[C@@H]2O[C@H](COP(=O)(O)O)[C@@H](O)[C@H]2O)c(=O)[nH]1 — lower, 0.0522
- COC(=O)C[C@](O)(CCCC(C)(C)O)C(=O)O[C@@H]1C(OC)=C[C@]23CCCN2CCc2cc4c(cc2[C@H]13)OCO4 — lower, -4.72
- O=c1[nH]cnc2c1ncn2C1OC(CO)C(O)C1O (stereo not given) — lower, -0.0892
- C=CC(C)(O)CCC=C(C)C (stereo not given) — lower, -0.395
- O=c1cc(-c2ccccc2)oc2cc(O[C@@H]3O[C@H](CO)[C@@H](O)[C@H](O)[C@H]3O)c(O)c(O)c12 — lower, -0.188
- O=C(O)CCCC[C@@H]1SC[C@@H]2NC(=O)N[C@@H]21 — higher, 0.929
- CO[C@@H]1[C@@H](OC2OC(C)C(OC3CC(C)(O)C(O)C(C)O3)C(N(C)C)C2O)[C@@H](CC=O)C[C@@H](C)[C@@H](OC2CCC(N(C)C)C(C)O2)/C=C/C=C/C[C@@H](C)OC(=O)C[C@H]1O (stereo not given in full) — lower, 0.36
- Cc1ccc2oc(-c3ccccc3)cc(=O)c2c1 — higher, 0.845
- COC(=O)[C@H]1[C@H]2C[C@H]3c4[nH]c5ccccc5c4CCN3C[C@H]2CC[C@@H]1O — lower, -0.252
- O=C1C[C@H](c2ccccc2)Oc2cc(O)cc(O)c21 — higher, 0.533
- OCC1(O)OC[C@H](O)[C@@H](O)[C@@H]1O (stereo not given in full) — higher, 0.437
- COc1ccc2c3c1O[C@H]1C[C@@H](O)C=CC31CCN(C)C2 (stereo not given in full) — lower, 0.116
- Cc1cc(=O)cc2oc3cc(N)c(-c4c(C)cc(O)cc4O)c(C)c3nc1-2 — lower, -0.31
- C=C(C)[C@H]1CC=C(C)C(=O)C1 — higher, 0.764
- COc1ccccc1-c1cc(=O)c2cc(O)ccc2o1 — lower, 0.281
- O=c1cc(-c2ccc(O)cc2O)oc2ccccc12 — higher, 0.498
- COC(=O)[C@@H]1[C@H]2C[C@H]3c4[nH]c5ccccc5c4CCN3C[C@@H]2CC[C@@H]1O — lower, 0.00333
- COc1c(O)cc2oc3cc(O)c(CC=C(C)C)c(O)c3c(=O)c2c1CC=C(C)C — lower, 0.316
- C=C1CCC2C(C)(CO)C(O)CCC2(C)C1C/C=C1\C(=O)OCC1O (stereo not given) — lower, -1.01
- Cc1c(C)c2c(c(C)c1O)CC[C@@](C)(CCC[C@H](C)CCC[C@H](C)CCCC(C)C)O2 — higher, 0.497
- CC1OC(OCC2OC(Oc3c(-c4ccc(O)c(O)c4)oc4cc(O)cc(O)c4c3=O)C(O)C(O)C2O)C(O)C(O)C1O (stereo not given) — lower, -0.909
- CC(=O)N1C=C(C2CCCCN2)CCC1 (stereo not given) — higher, 0.76
- CC(=O)C1=C(O)C=C2Oc3c(C(C)=O)c(O)c(C)c(O)c3[C@]2(C)C1=O — higher, 1.04
- O=c1c(-c2ccc(O)cc2)coc2cc(O)cc(O)c12 — lower, -1.4
- CCOC(=O)C1=C[C@]2(CC)CCCN3CCc4c(n1c1ccccc41)[C@@H]32 — lower, 0.132
- CN1CCc2cc3c(cc2C(=O)Cc2ccc4c(c2C1)OCO4)OCO3 — lower, -0.0429
- COc1ccc2oc(-c3ccc(O)cc3)cc(=O)c2c1 — higher, 1.23
- CC1=C(C2=C(C)C(C(C)C)C3=C(C(=O)C(O)C3O)C2O)C(O)C2=C(C(O)C(O)C2=O)C1C(C)C (stereo not given) — lower, -0.542
- NCCC(=O)N[C@@H](Cc1cnc[nH]1)C(=O)O — lower, -1.31
- CC1CC2(C)Oc3ccccc3C3OCC1(COC(=O)Nc1ccccc1)C(C)C32 (stereo not given) — lower, -0.945
- Cc1cc(=O)oc2cc(O[C@@H]3O[C@H](C(=O)O)[C@@H](O)[C@H](O)[C@H]3O)ccc12 — lower, 0.123
- O=C(O)C1=C[C@@H](O)[C@@H](O)[C@H](O)C1 — lower, 0.3
- C[C@H]1[C@H]2CC[C@H]3[C@@H]4CC=C5C[C@@H](N(C)C)CC[C@]5(C)[C@H]4CC[C@]23CN1C — lower, 0.23
- OCc1ccccc1O[C@@H]1O[C@H](CO)[C@@H](O)[C@H](O)[C@H]1O — higher, 0.752
- C[C@H]1c2ccoc2CC2[C@H]1CCC1[C@@](C)(CC(=O)O)CCC[C@]21C (stereo not given in full) — higher, 0.392
- COc1cc2ccc(=O)oc2c(O)c1O — lower, 0.185
